# Bioassay records as filed in PubChem.
# GRP78 ERSR act – ER stress response induction in glioma; hit rate 0.02% among 420,000; AID 602332; Potency, µM, for inactives: at the highest dose activation, usual class: activators; U87-MG GRP78 promoter luciferase reporter, 16 h; also: potency is read from the fitted curve at half-maximal effect; series mostly up to about 76 µM; % of control where 0% means no effect; nearly all actives have a fitted effect of over 35% in size
#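 Stably transfected U87-MG glioma cells carrying a GRP78-based luciferase sensor; 16 h compound incubation. Luminescence end-point read 10 min after Bright-Glo addition at room temperature.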
# ClpP mod – qHTS Assay for Activators of ClpP. ATP-dependent Clp protease proteolytic subunit (Bacillus subtilis (strain 168)), P80244. purified B. subtilis ClpP, FRET peptide cleavage, 20 min. Potency, µM (titrated, usually from 57.5 µM), without a hit: at the top dose activity change, negative = active. hit rate 1.9% among 340,000; active = well fitted falling curve with a large enough effect; inconclusive = small, poorly fitted or top-dose-only effect; inactive = no such curve, though single readings can be large or run the other way; also: potency is read from the fitted curve at half-maximal effect; the source files actives as falling curves though it sought activators and does not explain the sign; nearly all actives have a fitted effect of over 65% in size
#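 FRET quenching reversal measured ClpP activation: 10 microg/mL B. subtilis ClpP at pH 8 with the FRET-FV decapeptide, read at 430 nm after 320 nm excitation. The 20-min minus 0-min signal was scaled between DMSO/no-enzyme wells and ADEP (5.8 microM final).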
# AT treatment – potential ataxia-telangiectasia treatments restoring KAP-1 phosphorylation. F2112 A-T fibroblasts, KAP-1 phosphorylation AlphaLISA; neocarzinostatin DNA damage 30 min before lysis. Potency, µM (highest dose often 57.5 µM), inactives show top-dose activation, actives largely listed as activators. hit rate 0.19% among 320,000. AID 485349; also: potency is read from the fitted curve at half-maximal effect; % of control where 0% means no effect; nearly all actives have a fitted effect of over 45% in size
#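 ATM-like activity read as KAP-1 phosphorylation via AlphaLISA donor/acceptor antibody pairs after lysis and 6 hr at 25C. Cells were ATM-null patient fibroblasts (F2112, hTERT), dosed 60 min, then exposed to the DSB inducer NCS for 30 min.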
# TCR act – activators of T cell receptors; Potency, µM (highest dose often 9.22 µM), for the others: at the top dose activation of IL-2 secretion, actives largely listed as activators; 330,000 tested, under 10 active; AID 504894; primary human leukocytes, anti-CD3, IL-2 HTRF, 48 h; also: % of control where 0% means no effect
#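 Human primary leukocytes + a-CD3 beads + cpd, 48 hr; IL-2 in supernatant by HTRF (ex 320nm / em 665nm). No co-stimulatory signal supplied.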
# MBNL1 CUG block – inhibitors of human MBNL1 binding to CUG repeat RNA | hit rate 0.036% among 280,000 | Potency, µM (series often up to 57.5 µM), for the others: at the top dose activity change, negative = inhibition, actives largely listed as inhibitors | TR-FRET MBNL1-His/biotin-(CUG)12 binding, 665/545 ratio | Q9NR56 | AID 2675; active = well fitted inhibition curve with a large enough effect in the signal ratio, with a control signal flat, not every such curve was filed as active; inconclusive = small, poorly fitted or top-dose-only effect, or effect the other way, or a change in a side signal; inactive = no such curve, though single readings can be large or run the other way; the % refers to the signal ratio; also: potency is read from the fitted curve at half-maximal effect; % is scaled to controls: 0 for no effect and ±100 for the full control effect
# Target sequence (Q9NR56 whole entry, looked up): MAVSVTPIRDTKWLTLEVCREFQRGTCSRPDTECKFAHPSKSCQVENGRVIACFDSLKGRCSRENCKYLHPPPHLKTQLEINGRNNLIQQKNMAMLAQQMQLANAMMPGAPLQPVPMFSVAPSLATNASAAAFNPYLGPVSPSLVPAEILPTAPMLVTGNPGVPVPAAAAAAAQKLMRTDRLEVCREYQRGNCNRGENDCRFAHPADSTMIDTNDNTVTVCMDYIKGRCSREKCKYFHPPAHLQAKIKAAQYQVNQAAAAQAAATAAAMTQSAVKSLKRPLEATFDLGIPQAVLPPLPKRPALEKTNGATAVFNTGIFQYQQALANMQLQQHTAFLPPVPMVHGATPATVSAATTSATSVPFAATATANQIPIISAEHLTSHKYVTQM
#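 His-tagged MBNL1 binding to biotinylated (CUG)12 RNA was measured by TR-FRET using terbium anti-His antibody (0.055 ng/ul final) and streptavidin-XL665 (5 nM final). Compounds were titrated 92 nM to 58 uM; 60 min at room temperature.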
# Mito fusion act – blocks mitochondrial division or promotes mitochondrial fusion | hit rate 0.23% among 320,000 | S. cerevisiae fusion-defective mutant growth rescue, CellTiterGlo 48 h | Potency, µM (series often up to 46.1 µM), for the others: top-dose growth rescue (activation), hits mostly activators; also: potency is read from the fitted curve at half-maximal effect; % of control where 0% means no effect; nearly all actives have a fitted effect of over 45% in size
#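 S. cerevisiae fusion-defective temperature-sensitive mutants (e.g. fzo1-1, mgm1-5) grown 48 h at 37C in YPEG (ethanol/glycerol non-fermentable) medium with 23 nl compound per well; growth rescue read as CellTiterGlo luminescence.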
# The depositor's hits bear a star; ? = inconclusive; . = not tested or not shown; ! = not confirmed by another sample; [ ] = another dose, or the depositor's remark. A selection: hits, their analogues and other compounds. The true share with any hit is near 1.8%. Unless noted, calls follow the shape of the dose curve; as a rule, active = well fitted curve in the direction sought with a large enough effect; inconclusive = small, poorly fitted or top-dose-only effect, or another doubt; inactive = no such curve, though single readings can be large; an effect the other way counts as inactive or inconclusive.
SMILES,GRP78 ERSR act,ClpP mod,AT treatment,TCR act,MBNL1 CUG block,Mito fusion act
CNc1c(Br)cc(C(O)C2=CCc3ccccc32)cc1Br (stereo unspecified),-3%,-1%,.,.,.,.
CC(=O)Nc1ccc2c(c1)[nH]c(=O)c1ccccc12,1%,32µM*,.,2%,.,.
C#CCCCCCCC#CCN(C)C,-4%,32µM*,-7%,-1%,-27%,0%
CCCCCCN1C=CC=C/C1=C/C=C(C#N)C#N,-4%,2%,-5%,1%[46.1 µM],17%[11.5 µM],13µM*
Clc1ccc(C(Cn2ccnc2)OCc2c(Cl)cccc2Cl)c(Cl)c1 (stereo unspecified),-5%,-1%,2%,-4%,.,6.3µM*
CCC(=O)N/C(N)=N/c1nc(C)c2cc(OC)ccc2n1,-1%,3.2µM*,-2%,0%,5%,7%
COc1ccccc1CNC(=O)c1ccccc1NS(C)(=O)=O,-2%,28µM*,-1%,-20%,-1%,1%
O=C(c1ccc2ccccc2c1)C1CCCN(C(=O)c2noc3c2CCCC3)C1 (stereo unspecified),-1%,-7%,14%,-7%,2%,10µM*
CSc1nnc(-c2sc(-c3ccccc3)nc2C)n1C,-1%,25µM*,-11%,-1%,27%,1%
CCc1ccc(NC(=O)COC(=O)c2ccccc2OCC(=O)N(C)C)cc1,-2%,-4%,.,.,.,.
O=C(Cc1ccccc1Cl)NO,.,-1%,.,.,.,.
CCN(CC(=O)NCc1cccs1)C(=O)/C=C/c1ccc(F)cc1,1%,1%,.,.,.,.
Cc1cccc(Cn2c(-c3ccccc3)nc3ccccc32)c1,0%,-27%,.,.,.,.
COc1cc2[nH]c(=O)n(Cc3ccc(C(=O)NCCCN4CCN(C)CC4)cc3)c(=O)c2cc1OC,-4%,25µM*,.,-1%,-7%,-1%
O=C(CN1N=C(C(F)(F)F)CC1(O)c1ccc([N+](=O)[O-])cc1)c1ccccc1 (stereo unspecified),-6%,3%,2%,2%[46.1 µM],?,16µM*
COC(=O)c1ccc(NC(=O)c2ccccc2OCC(=O)Nc2ccc(Br)cc2)cc1,.,4%,.,.,.,.
COc1ccc(N2C(=O)NC3CC2(C)Oc2ccccc23)cc1 (stereo unspecified),-4%,.,-1%,-6%,-2%,-1%
CNC(=O)COc1ccc(NC(=O)CCn2nc(-c3ccc(C)cc3)c3ccccc3c2=O)cc1,0%,5%,.,.,.,.
Cc1ccc(CNC(=O)C(Cc2ccccc2)NS(=O)(=O)c2cccs2)cc1 (stereo unspecified),-3%,-11%,-3%,.,-6%,2%
CN(C)c1ccc(/C=C/c2ccnc3c(Cl)ccc(Cl)c23)cc1,1%,-3%,.,.,.,.
COCC(=O)Nc1cccc(-c2nc3cccnc3s2)c1,-2%,5%,.,.,.,.
O=C1NC(=O)/C(=C/c2ccc(-c3ccc(F)cc3O)o2)S1,-3%,.,.,.,.,4.6µM*
COc1ccc(-c2cc(C#N)nc(Oc3ccc(Cl)cc3)n2)cc1,-4%,7.9µM*,2%,-4%[46.1 µM],-11%,-1%
O=C(NC1CCCCCC1)C1CCC(CNS(=O)(=O)c2cccc3cccnc23)CC1 (stereo unspecified),-4%,1%,.,.,.,.
CC(=O)c1cccc(NC(=O)CC2SC(N3CCCCC3)=NC2=O)c1 (stereo unspecified),-2%,-3%,3%,1%,-1%,1%
COc1ccc(-c2cc(C(F)F)n3ncc(C(=O)N4CCSCC4)c3n2)cc1,7%,-27%,1%,-3%,23%,9%
Cc1ccc(CNC(=O)C(Cc2ccccc2)NS(=O)(=O)c2ccc(Br)s2)cc1 (stereo unspecified),-7%,4%,10%,-2%,40%,18µM*
O=C(Cn1c2ccccc2c(=O)c2ccccc21)Nc1ccccc1F,-2%,13µM*,6%,-1%[46.1 µM],22%,-8%
